Columns and labels:
[1] = target: Death-associated protein kinase 1 (Homo sapiens) (UniProt P53355); conditions: at 1 µM;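 further: each value is a mean inhibition figure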
[2] = target: T1, Serine/threonine-protein kinase DCLK2 (Homo sapiens) (UniProt Q8N568); conditions: at 0.1 µM
T1 sequence (whole entry): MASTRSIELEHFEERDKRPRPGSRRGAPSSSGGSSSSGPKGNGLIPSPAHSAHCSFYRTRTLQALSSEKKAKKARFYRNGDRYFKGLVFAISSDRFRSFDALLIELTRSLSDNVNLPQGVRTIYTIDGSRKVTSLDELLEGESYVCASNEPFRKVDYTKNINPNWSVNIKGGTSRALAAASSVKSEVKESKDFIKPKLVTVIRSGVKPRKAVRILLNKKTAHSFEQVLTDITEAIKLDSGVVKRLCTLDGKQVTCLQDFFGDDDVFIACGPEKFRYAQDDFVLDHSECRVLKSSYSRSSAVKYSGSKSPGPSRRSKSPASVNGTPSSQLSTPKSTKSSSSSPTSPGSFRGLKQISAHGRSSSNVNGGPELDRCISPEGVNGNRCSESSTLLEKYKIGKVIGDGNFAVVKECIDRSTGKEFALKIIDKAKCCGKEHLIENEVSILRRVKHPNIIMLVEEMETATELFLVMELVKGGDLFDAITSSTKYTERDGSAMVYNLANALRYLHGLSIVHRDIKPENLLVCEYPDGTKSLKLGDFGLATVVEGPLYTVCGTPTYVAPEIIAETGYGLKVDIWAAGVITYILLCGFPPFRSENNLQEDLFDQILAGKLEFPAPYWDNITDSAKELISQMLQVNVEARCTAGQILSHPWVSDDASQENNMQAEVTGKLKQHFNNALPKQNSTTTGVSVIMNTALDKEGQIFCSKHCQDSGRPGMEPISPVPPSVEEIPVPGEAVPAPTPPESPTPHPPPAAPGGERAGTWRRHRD

[3] = target: T1, Serine/threonine-protein kinase DCLK2 (Homo sapiens); conditions: at 1 µM
[4] = target: MAP kinase-activated protein kinase 2 (Homo sapiens) (UniProt P49137); conditions: at 0.1 µM
[5] = target: MAP kinase-activated protein kinase 2 (Homo sapiens) (UniProt P49137); conditions: at 1 µM
[6] = target: MAP kinase-activated protein kinase 3 (Homo sapiens) (UniProt Q16644); conditions: at 0.1 µM
[7] = target: MAP kinase-activated protein kinase 3 (Homo sapiens) (UniProt Q16644); conditions: at 1 µM
[8] = target: Serine/threonine-protein kinase MARK1 (Homo sapiens) (UniProt Q9P0L2); conditions: at 0.1 µM
[9] = target: Serine/threonine-protein kinase MARK1 (Homo sapiens) (UniProt Q9P0L2); conditions: at 1 µM
[10] = target: MAP/microtubule affinity-regulating kinase 3 (Homo sapiens) (UniProt P27448); conditions: at 0.1 µM;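 further: mean percent inhibition of MARK3 kinase activity, measured within the GSK PKIS screening panel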
Sequence of MAP/microtubule affinity-regulating kinase 3 (Homo sapiens) (P27448 whole entry, looked up): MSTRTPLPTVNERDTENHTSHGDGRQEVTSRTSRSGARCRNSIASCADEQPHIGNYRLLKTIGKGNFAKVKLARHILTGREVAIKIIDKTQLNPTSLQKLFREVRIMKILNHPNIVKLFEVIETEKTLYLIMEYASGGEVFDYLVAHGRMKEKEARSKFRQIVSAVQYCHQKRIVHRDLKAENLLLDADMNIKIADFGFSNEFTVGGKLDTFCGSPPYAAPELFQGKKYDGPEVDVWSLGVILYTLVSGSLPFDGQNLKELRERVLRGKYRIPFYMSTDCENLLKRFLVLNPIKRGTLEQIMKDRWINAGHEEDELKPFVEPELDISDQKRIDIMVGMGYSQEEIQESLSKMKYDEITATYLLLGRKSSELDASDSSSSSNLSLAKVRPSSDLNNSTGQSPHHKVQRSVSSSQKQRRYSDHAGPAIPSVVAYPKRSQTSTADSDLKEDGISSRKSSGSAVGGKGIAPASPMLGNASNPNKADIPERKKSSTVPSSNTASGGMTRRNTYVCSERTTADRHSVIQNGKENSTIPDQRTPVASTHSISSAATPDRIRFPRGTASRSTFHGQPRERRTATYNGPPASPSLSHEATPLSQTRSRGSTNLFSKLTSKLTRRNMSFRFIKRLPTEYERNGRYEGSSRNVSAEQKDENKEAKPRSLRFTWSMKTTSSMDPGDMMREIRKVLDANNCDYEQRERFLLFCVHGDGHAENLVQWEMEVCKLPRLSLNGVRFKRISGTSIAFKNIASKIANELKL

Sequence of Serine/threonine-protein kinase MARK1 (Homo sapiens) (Q9P0L2 whole entry, looked up): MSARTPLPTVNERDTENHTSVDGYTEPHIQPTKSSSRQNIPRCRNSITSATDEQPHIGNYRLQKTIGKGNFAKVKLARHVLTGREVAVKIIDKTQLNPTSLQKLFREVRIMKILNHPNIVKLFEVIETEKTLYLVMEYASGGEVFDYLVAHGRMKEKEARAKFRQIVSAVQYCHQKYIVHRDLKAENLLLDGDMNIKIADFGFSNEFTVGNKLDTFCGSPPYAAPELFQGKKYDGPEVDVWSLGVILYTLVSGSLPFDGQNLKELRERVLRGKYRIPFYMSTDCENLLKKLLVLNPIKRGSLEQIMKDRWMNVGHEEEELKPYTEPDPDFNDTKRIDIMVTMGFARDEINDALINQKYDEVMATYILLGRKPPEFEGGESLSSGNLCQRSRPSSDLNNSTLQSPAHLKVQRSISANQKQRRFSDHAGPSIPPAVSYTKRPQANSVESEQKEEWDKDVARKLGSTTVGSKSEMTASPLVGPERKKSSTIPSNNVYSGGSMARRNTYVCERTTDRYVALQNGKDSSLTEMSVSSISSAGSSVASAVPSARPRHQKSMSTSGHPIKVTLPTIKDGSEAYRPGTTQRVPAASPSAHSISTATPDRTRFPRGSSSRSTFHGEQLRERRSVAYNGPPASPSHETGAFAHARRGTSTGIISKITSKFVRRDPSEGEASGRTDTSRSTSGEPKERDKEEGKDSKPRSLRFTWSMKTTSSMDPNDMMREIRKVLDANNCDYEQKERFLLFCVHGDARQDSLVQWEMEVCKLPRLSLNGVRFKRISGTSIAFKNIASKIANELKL
Sequence of MAP kinase-activated protein kinase 2 (Homo sapiens) (P49137 whole entry, looked up): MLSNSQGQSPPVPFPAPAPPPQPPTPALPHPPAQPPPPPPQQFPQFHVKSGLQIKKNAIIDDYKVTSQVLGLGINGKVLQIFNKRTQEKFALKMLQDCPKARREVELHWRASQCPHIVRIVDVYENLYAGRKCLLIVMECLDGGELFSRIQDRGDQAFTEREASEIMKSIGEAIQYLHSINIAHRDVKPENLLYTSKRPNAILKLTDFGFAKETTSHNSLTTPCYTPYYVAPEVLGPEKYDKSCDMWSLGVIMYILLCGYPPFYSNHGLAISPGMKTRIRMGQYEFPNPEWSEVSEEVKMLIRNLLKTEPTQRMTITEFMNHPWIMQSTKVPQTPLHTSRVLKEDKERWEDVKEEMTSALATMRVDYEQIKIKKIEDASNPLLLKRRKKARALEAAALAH
Sequence of MAP kinase-activated protein kinase 3 (Homo sapiens) (Q16644 whole entry, looked up): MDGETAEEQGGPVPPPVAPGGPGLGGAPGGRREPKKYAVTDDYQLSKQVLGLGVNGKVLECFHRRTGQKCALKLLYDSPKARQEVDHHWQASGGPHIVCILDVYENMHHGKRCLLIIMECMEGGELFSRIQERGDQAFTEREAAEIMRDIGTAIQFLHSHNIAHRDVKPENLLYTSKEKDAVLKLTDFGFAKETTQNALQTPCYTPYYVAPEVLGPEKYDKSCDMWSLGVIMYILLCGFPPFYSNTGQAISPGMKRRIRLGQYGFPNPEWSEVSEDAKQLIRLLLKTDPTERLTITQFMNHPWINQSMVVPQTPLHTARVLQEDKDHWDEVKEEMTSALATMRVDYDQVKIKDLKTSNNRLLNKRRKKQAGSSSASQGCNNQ
Sequence of Death-associated protein kinase 1 (Homo sapiens) (P53355 whole entry, looked up): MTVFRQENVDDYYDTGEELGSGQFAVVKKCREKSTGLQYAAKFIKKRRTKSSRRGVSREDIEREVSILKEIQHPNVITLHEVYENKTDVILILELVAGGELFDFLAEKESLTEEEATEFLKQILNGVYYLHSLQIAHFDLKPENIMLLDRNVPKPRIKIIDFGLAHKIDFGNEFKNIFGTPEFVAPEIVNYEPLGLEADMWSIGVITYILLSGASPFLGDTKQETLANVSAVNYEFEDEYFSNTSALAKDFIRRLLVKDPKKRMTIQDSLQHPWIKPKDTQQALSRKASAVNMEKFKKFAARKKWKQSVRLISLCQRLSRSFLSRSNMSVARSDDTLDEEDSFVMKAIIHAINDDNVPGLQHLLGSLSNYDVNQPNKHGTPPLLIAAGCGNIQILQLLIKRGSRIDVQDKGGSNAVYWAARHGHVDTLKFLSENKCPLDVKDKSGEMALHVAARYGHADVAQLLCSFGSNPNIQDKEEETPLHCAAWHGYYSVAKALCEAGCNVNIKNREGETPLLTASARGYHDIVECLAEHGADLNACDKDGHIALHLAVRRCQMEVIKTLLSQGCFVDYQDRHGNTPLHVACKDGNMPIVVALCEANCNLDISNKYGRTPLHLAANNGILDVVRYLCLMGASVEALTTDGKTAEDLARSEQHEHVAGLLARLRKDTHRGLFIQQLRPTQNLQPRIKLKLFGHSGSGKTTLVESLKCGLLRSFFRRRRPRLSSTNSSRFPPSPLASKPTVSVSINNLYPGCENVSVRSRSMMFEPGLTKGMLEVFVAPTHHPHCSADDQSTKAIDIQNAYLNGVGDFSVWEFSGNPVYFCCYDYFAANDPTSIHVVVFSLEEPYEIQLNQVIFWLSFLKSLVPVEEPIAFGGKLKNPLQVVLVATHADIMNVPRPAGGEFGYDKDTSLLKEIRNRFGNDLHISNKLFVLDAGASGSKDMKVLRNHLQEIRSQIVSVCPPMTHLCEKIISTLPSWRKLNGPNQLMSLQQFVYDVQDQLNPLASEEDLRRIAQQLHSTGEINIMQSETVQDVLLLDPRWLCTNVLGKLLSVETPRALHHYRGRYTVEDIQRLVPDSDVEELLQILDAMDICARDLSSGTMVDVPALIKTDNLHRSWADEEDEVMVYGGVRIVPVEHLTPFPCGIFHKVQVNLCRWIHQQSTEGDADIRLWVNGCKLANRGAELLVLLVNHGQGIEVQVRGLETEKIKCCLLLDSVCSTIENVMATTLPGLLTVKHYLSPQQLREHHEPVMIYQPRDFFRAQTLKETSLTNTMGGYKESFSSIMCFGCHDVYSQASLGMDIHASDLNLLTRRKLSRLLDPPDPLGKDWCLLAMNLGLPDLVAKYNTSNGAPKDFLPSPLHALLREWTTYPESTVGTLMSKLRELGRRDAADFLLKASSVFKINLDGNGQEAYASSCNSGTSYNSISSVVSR

| SMILES | inhibition [1] [%] | inhibition [2] [%] | inhibition [3] [%] | inhibition [4] [%] | inhibition [5] [%] | inhibition [6] [%] | inhibition [7] [%] | inhibition [8] [%] | inhibition [9] [%] | inhibition [10] [%] |
| --- | --- | --- | --- | --- | --- | --- | --- | --- | --- | --- |
| COc1cc2ncn(-c3cc(O[C@@H](C)c4ccccc4Cl)c(C(N)=O)s3)c2cc1OC | 8.9 | -1.19 | 3.6 | 5.43 | 5 | 9.03 | 10.9 | 4.26 | 9.07 | 4.06 |
| Fc1cccc(COc2ccc(Nc3ncnc4sc(-c5cccs5)cc34)cc2Cl)c1 | -9.5 | -1.25 | 2.62 | -2.05 | -2.63 | -4.76 | -5.22 | 0.88 | 2.73 | 0.02 |
| Cc1nn(C)c2cc(N(C)c3ccnc(Nc4cccc(S(N)(=O)=O)c4)n3)ccc12 | 8.09 | 0.57 | 0.12 | 3.83 | 3.29 | 8.73 | 11 | 3.07 | 4.05 | 0.92 |
| CS(=O)(=O)Nc1ccc(N/C=C2\C(=O)Nc3ccccc32)cc1 | -2.55 | -2.55 | -4.45 | -1.85 | -1.69 | -2.11 | -2.88 | 3.85 | 23.8 | 0.83 |
| O=C1NC(=O)C(c2ccc(Cl)cc2)=C1Nc1ccc(Cl)c(C(=O)O)c1 | -1.43 | -1.2 | -0.41 | -1.23 | -1.83 | -0.48 | -1 | -0.68 | -0.26 | -0.12 |
| O=C1NC(=O)C(c2ccccc2Cl)=C1Nc1cccc(O)c1 | 3.55 | -0.07 | 1.16 | 1.27 | 1.05 | 1.45 | 1.77 | 1.97 | 8.19 | 1.72 |
| Nc1nc(-c2ccc3c(c2)C(=Cc2cc(Br)c(O)c(Br)c2)C(=O)N3)cs1 | -4.53 | -3.76 | -0.78 | -1.56 | -1.55 | -1.77 | -1.51 | 0.42 | 1.58 | -0.72 |
| CNC(=O)c1cncc(/C=C/c2c(Cl)cccc2Cl)c1 | 0.5 | -4.5 | -0.73 | 0.7 | 2.98 | 2.14 | 1.96 | 2.05 | 2.47 | 1.82 |
| CCn1c(-c2nonc2N)nc2cncc(C(=O)N3CC[C@H](N)C3)c21 | 8.64 | 0.17 | -0.36 | 1.77 | 1.78 | 3.01 | 4.01 | 4.67 | 12.8 | 3.75 |
| COc1cc2ncn(-c3cc(OCc4ccccc4C(F)(F)F)c(C(N)=O)s3)c2cc1OC | -4.22 | -2.49 | -0.6 | 2.27 | 1.47 | 4.71 | 4.41 | 4.83 | 22.1 | 5.55 |
| CS(=O)(=O)CCN(CC#N)Cc1ccc(-c2ccc3ncnc(Nc4ccc(OCc5cccc(F)c5)c(Cl)c4)c3c2)o1 | -1.52 | -4.32 | -2.59 | 0.26 | 0.64 | 0.54 | -0.02 | 0.76 | -0.29 |  |
| CCn1c(-c2nonc2N)nc2ccncc21 | 2.7 | -2.35 | -1.48 | -0.18 | 0.49 | 0.85 | 1.7 | 0.76 | -0.05 | 0.13 |
| NC(=O)c1ccc(-c2nc(-c3ccccn3)c(-c3ccc4c(c3)OCO4)[nH]2)cc1 | 2.62 | -0.58 | -8.11 | 1.1 | 0.74 | 3.61 | 5.05 | 1.86 | 3.27 | 2.26 |
| NCc1ccc(-c2nc(-c3ccc(Cl)c(O)c3)c(-c3ccncc3)[nH]2)cc1 | 1.16 | 3.34 | 5.14 | -0.41 | -0.56 | 15.5 | 30.9 | 2.03 | 2.6 | 0.33 |
| N#Cc1c(NC(=O)c2cccc3ccccc23)sc2c1CCCC2 | 9.29 | 0.23 | 0.08 | 4.07 | 3.83 | 8.24 | 8.43 | 3.26 | 3.28 | 2.5 |
| COc1cc2ncn(-c3cc(O[C@H](C)c4ccccc4Cl)c(C(N)=O)s3)c2cc1OC | -9.77 | 0.64 | 1.35 | -0.8 | -0.71 | -2.77 | -0.41 | 5.95 | 31.9 | 3.47 |
| CC1=C(C(=O)Nc2ccc3[nH]ncc3c2)C(c2ccc3ccccc3c2)CC(=O)N1 (stereo unspecified) | 0.51 | 0.76 | -1.57 | 0.66 | 0.45 | 0.74 | 2.13 | 1.86 | 3.48 | 0.58 |
| CCc1cccc(NC(=O)Nc2ccc(Oc3ccc4nc(NC(=O)OC)[nH]c4c3)cc2)c1 | -5.23 | 6.75 | 1.42 | -0.49 | -1.61 | -2.74 | -3.85 | 1.69 | 0.31 | 1.5 |
| COc1ccc(-c2ccncc2)cc1C(N)=O | 12.2 | -0.69 | 3.38 | 5.44 | 6.42 | 9.46 | 12.5 | 2.8 | 4.12 | 3.29 |
| O=C1NC(=O)C(N2CCc3ccccc32)=C1c1ccc(Cl)cc1 | 13.8 | 1.5 | 1.94 | 4.64 | 5.01 | 10.4 | 10.3 | 3.93 | 5.85 | 5.98 |

| SMILES | inhibition [1] [%] | inhibition [2] [%] | inhibition [3] [%] | inhibition [4] [%] | inhibition [5] [%] | inhibition [6] [%] | inhibition [7] [%] | inhibition [8] [%] | inhibition [9] [%] | inhibition [10] [%] |
| --- | --- | --- | --- | --- | --- | --- | --- | --- | --- | --- |
| c1cnn2ncc(-c3ccnc(Nc4ccc5c(c4)OCCO5)n3)c2c1 | 3.76 | 1.81 | 1.89 | 2.05 | 2.24 | 3.74 | 3.81 | 4.18 | 24.3 | 5.06 |
| COC(=O)Nc1nc2cc(Oc3cccc(NC(=O)Nc4cc(C(F)(F)F)ccc4F)c3)ccc2[nH]1 | -0.6 | 5.45 | -0.15 | -0.06 | -0.64 | 0 | 1.82 | 1.21 | 1.49 | 0.8 |
| CCn1c(-c2nonc2N)nc2c(N3CCCC3)nccc21 | 0.8 | -6.15 | 4.26 | -1.28 | -1.63 | -0.94 | -1.73 | 0.71 | 2.75 | 1.92 |
| Cn1cc(C=C2C(=O)Nc3cccnc32)c2ccccc21 | 7.28 | 0.87 | 3.71 | 0.71 | 1.83 | 2.19 | 5.11 | 3.55 | 9.52 | 4.73 |
| COc1ccc(-c2coc3ncnc(N)c23)cc1 | 12.9 | 0.87 | -0.02 | 3.78 | 4.6 | 10.7 | 11.6 | 4.41 | 3.73 | 5.6 |
| Cc1ccc(NC(=O)c2ccnc(N3CCCC3)c2)cc1-c1ccc(C(=O)NCC2CC2)cc1 | 5.74 | -1.99 | -0.35 | 0.7 | 1.5 | 19.9 | 30.2 | 5.49 | 8.31 | 6.19 |
| COc1cc2c(cc1Nc1nc(N3CCc4ccccc43)c3cc[nH]c3n1)N(C(=O)CN(C)C)CC2 | 5.32 | -0.1 | -1.1 | 1.24 | 1.57 | 1.99 | 0.18 | 1.84 | 3.15 | 4.35 |
| [O-][S+]1CCN(Cc2ccc(-c3ccc4ncnc(Nc5ccc(OCc6ccccc6)c(F)c5)c4c3)o2)CC1 | 3.11 | 1.91 | 3.92 | 0.41 | 0.42 | 0.85 | 3.94 | 1.63 | 2.55 | 2.88 |
| COc1ccc2cc(-c3c(-c4ccncc4)nc(-c4ccc([S+](C)[O-])cc4)n3C)ccc2c1 (stereo unspecified) | 4.63 | 0.5 | 5.77 | 1 | 0.92 | 2.16 | 2.35 | 3.1 | 3.73 | 2.34 |
| CCN1CCC(CC(=O)Nc2n[nH]c3nc(-c4cccs4)c(Br)cc23)CC1 | 1.46 | 0.63 | 0.11 | -2.22 | -2.04 | -2.21 | -2.44 | -2.56 | -1.05 | 1 |
| CCn1c(-c2nonc2N)nc2cncc(C(=O)N3CCNCC3)c21 | 8.15 | 0.84 | 1.96 | 2.84 | 5.04 | 6.65 | 10.7 | 2.63 | 3.48 | 5.76 |
| Nc1ncnc2occ(-c3ccc(NC(=O)Nc4cccc(C(F)(F)F)c4)cc3)c12 | 4.16 | 0.41 | 1.61 | 3.79 | 3.15 | 9.11 | 20.7 | 3.95 | 8.44 | 3.75 |
| CCn1c(-c2nonc2N)nc2cnc(Oc3cccc(NC(=O)c4ccc(OCCN5CCOCC5)cc4)c3)cc21 | -1.31 | 0.99 | 2.71 | 1.4 | 0.54 | 3.45 | 3.54 | 3.31 | 13.3 | 0.46 |
| CC1=C(C(=O)Nc2ccc3[nH]ncc3c2)C(c2ccc(F)cc2)NC(=O)N1 (stereo unspecified) | 1.59 | 1.36 | -0.03 | 1.48 | 1.87 | 1.46 | 1.05 | 2.81 | 9.5 | 0.23 |
| CS(=O)(=O)CCNCc1ccc(-c2ccc3ncnc(Nc4ccc(OCc5cccc(F)c5)c(C(F)(F)F)c4)c3c2)o1 | 12.3 | 3.73 | 0.98 | 4.67 | 4.5 | 10 | 11.2 | 3.68 | 3.33 | 1.95 |
| CCCN1CCC(Oc2cc(Nc3nc(Nc4cccc(F)c4C(N)=O)c4cc[nH]c4n3)c(OC)cc2Cl)CC1 | 16.8 | -2.33 |  | -0.08 | -0.66 | 10.3 | -0.67 | -1.22 | 2.97 | -0.83 |
| CS(=O)(=O)CCNCc1nc(-c2ccc3ncnc(Nc4ccc(F)c(Cl)c4)c3c2)cs1 | 6.48 | 0.59 |  | 1.59 | 0.26 | 2.16 | 1.58 | 1.43 | 1.33 | 1.69 |
| CN(C)c1cc2c(Nc3ccc4nc(Cc5ccccc5)[nH]c4c3)ncnc2cn1 | 7.51 | 1.19 | 1.22 | 2.01 | 2.85 | 4.79 | 4.13 | 3.62 | 5.59 | 3.84 |
| NC(=O)c1cccc(Nc2nccc(Nc3cccc4[nH]ncc34)n2)c1 | 0.2 |  | 0.29 | -2.49 | -2.06 | -2.55 | -2.42 | -1.84 | 11.7 | 2.03 |
